“And” between values parts separate entries of the source, which are not always exact repeats. Equal entries are not always repeated. Values without a mark were called inactive. Records with an inconclusive call do not appear. A call without a number means that no potency is given here. The source made the active and inactive calls. Unless noted, the call rests on the fitted dose curve; in most records, active means well fitted curve in the direction sought with a large enough effect in the repeat runs; inconclusive means weak or mixed curves; inactive means no such curve, though single readings can be large; an effect the other way counts as inactive or inconclusive.
How the values were obtained:
[1] = qHTS assay to identify small molecule agonists of the estrogen receptor alpha (ER-alpha) signaling pathway in the presence of an antagonist - cell viability counter screen (AID 1259386);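 further: cells exposed to compounds for 22 h at 37 °C before the viability read; nearly all actives have a fitted effect of over 30% in size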; further: potency means the concentration at half of the fitted maximal effect
In short: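 In this counter screen, compound effects on VM7Luc4E2 viability were tested in the presence of the antagonist ICI-182,780 at 10.0nM final. Compounds were dosed at 15 concentrations, exposure lasted 22hr, and the CellTiter-Fluor signal was read.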

[2] = qHTS assay to identify small molecule antagonists of the progesterone receptor (PR) signaling pathway - cell viability counter screen (AID 1346798); further: nearly all actives have a fitted effect of over 50% in size; further: potency means the concentration at half of the fitted maximal effect
In short: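 PR-UAS-bla HEK293T cells in medium with 2% charcoal-stripped FBS were treated with compounds plus R5020 for 16 hr at 37C. Cell viability was then read by CellTiter-Glo luminescence after 30 min at room temperature in the same wells.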

[3] = qHTS assay to identify small molecule agonists of the progesterone receptor (PR) signaling pathway - cell viability counter screen (AID 1346799; calls by dose curve; further: potency means the concentration at half of the fitted maximal effect; nearly all actives have a fitted effect of over 45% in size)
In short: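 PR-UAS-bla HEK293T cells, 3,000 per well in medium with 2% charcoal-stripped FBS, were preincubated 6 hr at 37C, then exposed to compounds for 16 hr; viability was read as CellTiter-Glo luminescence after 30 min at room temperature.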

[4] = qHTS assay to identify small molecule agonists of the TGF-beta/Smad signaling pathway - cell viability counter screen (AID 1346829); further: top concentration of the series differs between compounds; nearly all actives have a fitted effect of over 45% in size
In short: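 Compound-treated SBE-bla HEK 293T cells (5 hr, 37 C) were assessed for viability with CellTiter-Glo in parallel with the reporter read.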

[5] = qHTS assay to identify small molecule agonists of the TGF-beta/Smad signaling pathway (AID 1346859; active means well fitted activation curve with a large enough effect in the signal ratio in the repeat runs, not every such curve was filed as active; the % refers to the signal ratio; further: series mostly up to about 77 µM)
In short: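 HEK 293T cells stably carrying a beta-lactamase reporter driven by the Smad binding element were seeded overnight, exposed to DMSO-dissolved compounds for 5 hr at 37 C, 5% CO2, then loaded with FRET substrate for 2 hr at room temperature.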

[6] = Human pregnane X receptor (PXR) small molecule agonists, qHTS cell viability counter screen (AID 1346977); further: nearly all actives have a fitted effect of over 50% in size; further: potency means the concentration at half of the fitted maximal effect
In short: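 PXR-Luc HepG2 cells in medium with 5% charcoal-stripped FBS were pre-incubated 5hr, then exposed to compounds for 24hr at 37C. Viability was read in the same wells by CellTiter-Fluor fluorescence, reagent added after 23hr with a 1hr incubation.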

[7] = Caspase-3/7 induction in HepG2 cells by small molecules, qHTS assay (AID 1346978); further: nearly all actives have a fitted effect of over 15% in size
In short: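 Wild-type HepG2 cells, 2,000/well, settled 5 hr at 37 C and 5% CO2, then compound-treated for 17 hr; caspase-3/7 activity read by luminescent Caspase-Glo 3/7 after 30 min at room temperature.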

[8] = Caspase-3/7 induction in CHO-K1 cells by small molecules, qHTS cell viability counter screen (AID 1346979); further: potency means the concentration at half of the fitted maximal effect; nearly all actives have a fitted effect of over 35% in size
In short: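 Wild-type CHO-K1 cells were seeded at 1,500 per well, rested 5hr at 37 C, then exposed to compounds in DMSO. After 16hr, CellTiter-Fluor reagent was added and fluorescence read 1hr later as the viability measure.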

[9] = Caspase-3/7 induction in CHO-K1 cells by small molecules, qHTS assay (AID 1346980); further: nearly all actives have a fitted effect of over 15% in size; further: potency means the concentration at half of the fitted maximal effect
In short: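 Wild-type CHO-K1 cells exposed to compounds for 17hr at 37 C, 5% CO2. Caspase-3/7 activity then measured by Caspase-Glo 3/7 luminescence after 30min at room temperature.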

[10] = Caspase-3/7 induction in HepG2 cells by small molecules, qHTS cell viability counter screen (AID 1346981); further: nearly all actives have a fitted effect of over 30% in size; further: potency means the concentration at half of the fitted maximal effect
In short: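 In this quantitative HTS counter screen, compounds delivered in DMSO were left on unmodified HepG2 cells for 16 hr at 37 C. Viability was then determined fluorometrically with CellTiter-Fluor, in parallel with caspase-3/7 induction in the same wells.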

[11] = qHTS assay to identify small molecule antagonists of the TGF-beta/Smad signaling pathway - cell viability counter screen (AID 1346824); further: nearly all actives have a fitted effect of over 50% in size
In short: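 SBE-bla HEK 293T cells, incubated overnight, then compound plus 0.25 ng/mL TGF-beta1 (stock added) for 5 hr at 37 C. Viability was read in the same wells by CellTiter-Glo luminescence after 30 min at room temperature.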

[12] = molecular target: Thyrotropin-releasing hormone receptor (Homo sapiens) (UniProt P34981); assay: qHTS assay to identify small molecule antagonists of the thyrotropin-releasing hormone receptor (TRHR) signaling pathway (AID 1346877; active means well fitted inhibition curve with a large enough effect in the repeat runs, not every such curve was filed as active; further: series mostly up to about 51 µM)
In short: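 Kinetic fluorescence (3 min, 1 s resolution) following stimulation with TRH at 1 nM final; HEK293 cells bearing human TRHR; 5 min compound preincubation at RT; concentration-response over 15 points, triplicates.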

[13] = molecular target: Thyrotropin-releasing hormone receptor (Homo sapiens) (UniProt P34981); assay: qHTS assay to identify small molecule agonists of the thyrotropin-releasing hormone receptor (TRHR) signaling pathway (AID 1346891; calls by dose curve; further: series mostly up to about 58 µM)
In short: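 TRHR-expressing HEK293 cells were plated 18 h at 37 °C/5% CO2, loaded with calcium dye 2 h at 37 °C, then given compound in DMSO; fluorescence was read kinetically for 3 min at 1 s intervals.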

[14] = molecular target: Nuclear receptor subfamily 1 group I member 2 (Homo sapiens) (UniProt O75469); assay: Human pregnane X receptor (PXR) small molecule agonists, qHTS assay (AID 1346982); further: nearly all actives have a fitted effect of over 35% in size; further: potency means the concentration at half of the fitted maximal effect
In short: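 Reporter HepG2 cells expressing PXR-Luc are cultured in charcoal-stripped FBS (5%), treated with compounds for 24 hr at 37 C, and assayed by ONE-Glo luminescence after 30 min at room temperature.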

[15] = molecular target: Acetylcholinesterase (Homo sapiens) (UniProt P22303); assay: Acetylcholinesterase (AChE) small molecule antagonists: colormetric cell-based qHTS assay (AID 1347395; calls by dose curve; further: nearly all actives have a fitted effect of over 30% in size; further: potency means the concentration at half of the fitted maximal effect)
In short: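 SH-SY5Y cells, plated overnight at 37 C, were exposed to compounds for 30 min at 37 C and 5% CO2. Acetylthiocholine plus DTNB was then added, and thiocholine from endogenous AChE was quantified colorimetrically after 90 min at 37 C.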

[16] = molecular target: Nuclear receptor subfamily 1 group I member 2 (Rattus norvegicus) (UniProt Q9R1A7); assay: Rat pregnane X receptor (rPXR) activation by small molecules, qHTS assay (AID 1346983); details: rPXR luciferase reporter cells, One-Glo luminescence, 24 h; max activation: active compounds read high; further: nearly all actives have a fitted effect of over 20% in size
In short: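 Cell-based rPXR activation assay: rPXR cells, 2,000 per well, rested 5hr at 37 C, then exposed to compounds in DMSO for 24 hr at 37 C. Luciferase activity read by One-Glo luminescence after 30 min at room temperature.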

[17] = molecular target: Nuclear receptor subfamily 1 group I member 2 (Homo sapiens) (UniProt O75469); assay: CYP3A4 induction through human pregnane X receptor (PXR) by small molecules, qHTS assay (AID 1346984); further: nearly all actives have a fitted effect of over 40% in size
In short: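 Induction measured in HepG2-based DPX-2 cells co-expressing human PXR and a CYP3A4 promoter-driven luciferase. After a 24-hour compound exposure, cells received CYP3A4 luciferin substrate at 3uM final for 3 hours, and light output was then recorded.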

[18] = molecular target: Nuclear receptor subfamily 1 group I member 2 (Homo sapiens) (UniProt O75469); assay: Human pregnane X receptor (PXR) activation by small molecules, qHTS assay (AID 1346985); further: nearly all actives have a fitted effect of over 40% in size
In short: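 DPX-2 cells (HepG2 co-transfected with a PXR response element and a CYP3A4-promoter luciferase construct) were seeded at 2,000 per well, rested 5 hr at 37C, then exposed to DMSO-dissolved compounds for 24 hr. Activation was read as luciferase luminescence.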

Sequence of Nuclear receptor subfamily 1 group I member 2 (Homo sapiens) (O75469 whole entry, looked up): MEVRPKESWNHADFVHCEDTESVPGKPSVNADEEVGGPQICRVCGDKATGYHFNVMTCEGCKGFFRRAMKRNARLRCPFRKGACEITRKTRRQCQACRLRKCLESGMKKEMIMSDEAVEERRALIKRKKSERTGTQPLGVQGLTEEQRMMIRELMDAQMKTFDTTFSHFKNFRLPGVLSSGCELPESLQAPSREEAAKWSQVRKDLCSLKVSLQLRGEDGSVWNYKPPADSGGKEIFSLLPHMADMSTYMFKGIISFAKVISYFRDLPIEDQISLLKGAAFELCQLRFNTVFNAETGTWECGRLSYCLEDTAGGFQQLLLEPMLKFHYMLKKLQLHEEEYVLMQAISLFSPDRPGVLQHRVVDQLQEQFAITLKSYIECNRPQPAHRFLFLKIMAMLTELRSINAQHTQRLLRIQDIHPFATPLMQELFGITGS
Sequence of Thyrotropin-releasing hormone receptor (Homo sapiens) (P34981 whole entry, looked up): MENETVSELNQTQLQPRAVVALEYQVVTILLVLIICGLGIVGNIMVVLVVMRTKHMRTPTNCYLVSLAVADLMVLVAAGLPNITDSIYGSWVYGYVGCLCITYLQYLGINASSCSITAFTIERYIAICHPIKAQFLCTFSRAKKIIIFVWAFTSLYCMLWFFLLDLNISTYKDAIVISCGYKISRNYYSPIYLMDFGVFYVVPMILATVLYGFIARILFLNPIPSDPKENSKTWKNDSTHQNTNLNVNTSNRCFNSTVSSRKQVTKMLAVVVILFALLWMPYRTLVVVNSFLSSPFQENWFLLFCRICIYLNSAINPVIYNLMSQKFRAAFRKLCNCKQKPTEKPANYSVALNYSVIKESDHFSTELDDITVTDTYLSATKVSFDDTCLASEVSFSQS
Sequence of Acetylcholinesterase (Homo sapiens) (P22303 whole entry, looked up): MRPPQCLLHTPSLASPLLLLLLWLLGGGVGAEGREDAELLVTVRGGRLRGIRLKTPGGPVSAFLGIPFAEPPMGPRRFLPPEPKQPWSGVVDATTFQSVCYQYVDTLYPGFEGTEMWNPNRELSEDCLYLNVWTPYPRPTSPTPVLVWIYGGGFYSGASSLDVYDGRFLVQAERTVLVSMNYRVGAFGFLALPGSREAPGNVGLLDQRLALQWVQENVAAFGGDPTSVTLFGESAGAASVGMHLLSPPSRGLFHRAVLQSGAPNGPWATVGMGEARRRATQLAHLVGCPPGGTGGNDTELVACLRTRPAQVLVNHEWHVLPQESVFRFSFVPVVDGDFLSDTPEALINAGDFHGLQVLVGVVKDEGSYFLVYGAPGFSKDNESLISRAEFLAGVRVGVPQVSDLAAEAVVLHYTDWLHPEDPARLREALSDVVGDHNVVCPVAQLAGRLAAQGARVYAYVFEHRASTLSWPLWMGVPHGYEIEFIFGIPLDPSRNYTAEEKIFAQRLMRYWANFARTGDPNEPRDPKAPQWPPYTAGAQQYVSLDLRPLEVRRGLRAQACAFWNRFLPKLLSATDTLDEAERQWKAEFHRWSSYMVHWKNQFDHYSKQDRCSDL
Sequence of Nuclear receptor subfamily 1 group I member 2 (Rattus norvegicus) (Q9R1A7 whole entry, looked up): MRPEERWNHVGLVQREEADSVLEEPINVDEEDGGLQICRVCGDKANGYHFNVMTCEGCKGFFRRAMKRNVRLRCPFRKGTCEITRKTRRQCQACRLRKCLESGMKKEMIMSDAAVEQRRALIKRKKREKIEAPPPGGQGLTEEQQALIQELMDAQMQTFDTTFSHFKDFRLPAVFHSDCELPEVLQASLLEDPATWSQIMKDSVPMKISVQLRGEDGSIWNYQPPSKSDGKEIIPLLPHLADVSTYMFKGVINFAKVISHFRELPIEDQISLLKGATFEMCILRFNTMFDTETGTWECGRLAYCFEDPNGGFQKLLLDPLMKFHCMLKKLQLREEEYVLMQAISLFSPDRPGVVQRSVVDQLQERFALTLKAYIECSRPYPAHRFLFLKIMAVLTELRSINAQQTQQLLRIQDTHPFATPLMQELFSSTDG

SMILES	Potency [1]	Potency [2]	Potency [3]	Potency [4]	outcome [5]	Potency [6]	Potency [7]	Potency [8]	Potency [9]	Potency [10]	Potency [11]	Potency [12]	Potency [13]	Potency [14]	Potency [15]	max activation [16]	Potency [17]	Potency [18]
[Cd+2].[Cl-].[Cl-]	61.6 µM (active) and 54.5 µM (active)	4.36 µM (active) and 2.73 µM (active)	13.8 µM (active) and 6.11 µM (active)	inactive	inactive	794 nM (active) and 344 nM (active)	inactive	1.23 µM (active) and 611 nM (active)	inactive	54.9 µM (active) and 30.6 µM (active)								
c1cc[c]([Sb]([c]2ccccc2)[c]2ccccc2)cc1	inactive			inactive		inactive		68.6 µM (active)		inactive	inactive	inactive	inactive	54.5 µM (active)	inactive			
CC(=O)C(Cl)(Cl)Cl	18.7 µM (active)	inactive		inactive	inactive		inactive	14.8 µM (active)	inactive	18.7 µM (active)	inactive	inactive	inactive	23.5 µM (active)	inactive			
CC(=O)O[C@H]1CC[C@@]2(C)C(=CC[C@@H]3[C@@H]2CC[C@]2(C)C(=O)CC[C@@H]32)C1	inactive	68.6 µM (active)		inactive	inactive	inactive	inactive		inactive	inactive	inactive			54.5 µM (active)	inactive	-1.42%	inactive	inactive
COc1cccc2c1C(=O)c1c(O)c3c(c(O)c1C2=O)C[C@@](O)(C(=O)CO)CC3OC1CC(N2CCOC(OC)C2)C(O)C(C)O1 (stereo not given in full)	10.6 µM (active)	0.266 µM (active)		inactive		168 nM (active)		9.44 µM (active)	0.168 µM (active)	16.8 µM (active)	inactive			inactive	12.3 µM (active)			
Oc1c(Cl)c(Cl)cc(Cl)c1Cl	inactive	inactive		inactive	inactive		inactive		inactive	inactive		inactive	inactive		inactive			
CC(C)[C@H](C(=O)O[C@H](C#N)c1cccc(Oc2ccccc2)c1)c1ccc(Cl)cc1	inactive				inactive	inactive	inactive		inactive	inactive				4.32 µM (active)	inactive			

From PubChem BioAssay (Tox21)
